NS1 function inh – qHTS Assay for Inhibitors of Influenza NS1 Protein Function | Potency, µM (titrated, usually from 46.1 µM) | 0.4% of 270,000 active | AID 2326, 2010; calls by dose curve; also: actives are rising curves; nearly all actives have a fitted effect of over 50% in size
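Compounds were scored for reversing the slow growth caused by influenza A NS1 in S. cerevisiae, measured by optical density at 600 nm. Assay medium contained 2% galactose at pH 6.0; NS1-free yeast of the same strain were the positive control.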
LmPK inhibitor – qHTS Assay for Inhibitors of Leishmania Mexicana Pyruvate Kinase (LmPK) | Q27686 | purified LmPK, Kinase-Glo ATP luminescence, 1 h | Potency, µM (top dose mostly 57.5 µM), hits mostly inhibitors | 0.37% of 290,000 active
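qHTS format; LmPK 0.1 nM; substrates PEP 0.5 mM and ADP 0.1 mM. One-hour room-temperature incubation, then coupled luciferase luminescence; 0.5 nM enzyme wells mark activation.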
FBPA Giardia inh – qHTS Assay for Inhibitors of Fructose-1,6-bisphosphate Aldolase from Giardia Lamblia. A8B2U2. purified Giardia FBPA. Potency, µM (doses to about 59.6 µM), actives largely listed as inhibitors. 0.71% of 290,000 active; also: nearly all actives have a fitted effect of over 55% in size
Target sequence (A8B2U2 whole entry, looked up): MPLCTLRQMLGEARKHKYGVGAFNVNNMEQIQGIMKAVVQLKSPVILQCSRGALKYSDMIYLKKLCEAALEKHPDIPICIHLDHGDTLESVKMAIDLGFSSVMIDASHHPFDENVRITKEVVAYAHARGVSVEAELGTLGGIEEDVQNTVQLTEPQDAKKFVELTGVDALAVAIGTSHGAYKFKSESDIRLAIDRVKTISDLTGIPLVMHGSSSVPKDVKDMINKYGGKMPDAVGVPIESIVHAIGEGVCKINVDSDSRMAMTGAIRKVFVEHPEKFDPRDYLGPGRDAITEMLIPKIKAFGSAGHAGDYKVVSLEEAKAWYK
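Giardia FBPA (40 nM reagent) was preincubated 10 min at RT with compound (up to 57.5 uM final), then substrate plus GAPDH/TPI/NAD/arsenate coupling system with diaphorase/resazurin was added; resorufin fluorescence (525/598 nm) was read after 20 min.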
RE007 growth inh – qHTS Assay for Inhibitors of the HIV-1 protein Vpr; S. pombe RE007 Vpr strain, BacTiter-Glo ATP luminescence, 24 h; Potency, µM (top dose mostly 92.2 µM), actives largely listed as inhibitors; 0.21% of 360,000 active; AID 651644, 2012; active = well fitted falling curve with a large enough effect; inconclusive = small, poorly fitted or top-dose-only effect; inactive = no such curve, though single readings can be large or run the other way; also: nearly all actives have a fitted effect of over 50% in size
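Fission yeast strain RE007, carrying one chromosomally integrated HIV-1 vpr copy, was seeded at OD 0.01 in PMG+AL medium with 23 nL pinned compound. After 24 h at 30 °C and 99% humidity, viability was read by BacTiter-Glo luminescence.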
Sm TGR inh – qHTS Assay for the Inhibitors of Schistosoma Mansoni Peroxiredoxins. Schistosoma mansoni thioredoxin glutathione reductase (TGR), Q962Y6. Potency, µM (series often up to 114 µM), usual class: inhibitors. purified TGR, DTNB reduction, TNB absorbance 405 nm. 3% of 360,000 active; also: nearly all actives have a fitted effect of over 60% in size
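Kinetic colorimetric format: TGR-catalysed, NADPH-driven DTNB reduction monitored via TNB absorbance. Enzyme dispensed at 20 nM; compound exposure 15 min at room temperature before reaction start.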
Tb PYK inh – qHTS of Trypanosoma Brucei Inhibitors; pyruvate kinase (Trypanosoma brucei), Q57TT1; TbPYK enzyme, Kinase-Glo Plus ATP luminescence, 45 min; Potency, µM (series often up to 76.8 µM), hits mostly inhibitors; 0.12% of 410,000 active; AID 624173, 2012; also: nearly all actives have a fitted effect of over 50% in size
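ADP (130 uM final) triggers the TbPYK reaction after compound addition; incubation is 45 min at room temperature. Kinase-Glo Plus is then added and luminescence imaged. Normalized data are fitted to concentration-effect curves.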
Hits are given with their value; n = inactive; u = inconclusive; x = no result given; [ ] = remark or other dose. A selection: hits, their analogues and other compounds. The true share with any hit is near 3.5%. Unless noted, calls follow the shape of the dose curve; as a rule, active = well fitted curve in the direction sought with a large enough effect; inconclusive = small, poorly fitted or top-dose-only effect, or another doubt; inactive = no such curve, though single readings can be large; an effect the other way counts as inactive or inconclusive.

SMILES | NS1 function inh | LmPK inhibitor | FBPA Giardia inh | RE007 growth inh | Sm TGR inh | Tb PYK inh
Clc1ccc(-c2nc(-c3ccccn3)no2)cc1Cl | n | u | n | n | n | n
COc1ccc(NC(=O)C2Cc3ccccc3CN2C(=O)c2ccco2)cc1 (stereo not given) | n | n | x | n | u | n
CCCCCCCCCCCCCCC[C@H](O)[C@@H](N)CO | x | x | n | x | x | x
O=c1oc2cc(O)ccc2s1 | x | x | n | n | n | n
Cc1ccc2cc(CN(C(=O)c3ccco3)c3cccc(C)c3C)c(=O)[nH]c2c1 | n | n | n | n | 13µM | n
N#Cc1c(N2CCN(C(=O)c3ccccc3Cl)CC2)nc(-c2ccccc2)c2c1CCCC2 | n | n | n | n | n | n
COc1cc(/C=N/Nc2nc(C)cc(C)n2)ccc1O | x | x | x | n | x | n
O=C(NCc1ccc(Cl)cc1)c1cc2cccc3c2n1CCS3 | x | x | x | x | n | n[15.4 µM]
C/C(=N/O)c1no[n+]([O-])c1/C(C)=N\O | n | n | n | n | 7.1µM | n
Cc1ccc(-c2onc3ccc(C=O)cc23)cc1 | n | n | n | u | 45µM | n
CC(C)[C@H](NC(=O)CCCn1nnc2ccccc2c1=O)C(=O)O | n | n | n | n | 40µM | n
S=c1[nH]nc(-c2ccc3ccccc3n2)n1-c1ccccc1Cl | n | 28µM | n | n | n | n
Oc1ccc(CN2CCc3ccccc3C2)c2cccnc12 | n | n | u | u | 31.6µM | n
CCN(C(=O)c1oc2ccc(S(=O)(=O)N3CCCCCC3)cc2c1C)c1ccccc1 | x | x | x | x | n | n
COc1ccccc1NC(=O)c1c(N=Cc2c(O)ccc3ccccc23)cnn1C | n | n | u | n | 50µM | n
Cc1cc(C)c(Cn2c(=O)n(-c3ccccc3Cl)c(=O)c3c(C)c(C(=O)N(C)C)sc32)c(C)c1 | x | x | x | x | n | n
Cc1ccc(NC(=O)C2Cc3ccccc3CN2C(=O)c2ccco2)cc1S(=O)(=O)N(C)C (stereo not given) | n | n | n | n | 39.8µM | n
Cc1ccc(C(=O)N/C(=C/c2ccco2)C(=O)Nc2cccc(C)c2)cc1 | n | n | n | n | u | n
CC(=O)N/C(=C\c1ccccc1)C(=O)OCc1ccccc1 | n | n | n | n | n | n
COC(=O)/C=C1/S/C(=N/NC(=O)c2ccc(Cl)cc2Cl)NC1=O | n | n | u | n | 18µM | n
CCOC(=O)C(N)CSC1CC(=O)N(CCc2ccccc2)C1=O (stereo not given) | n | n | u | n | 8.9µM | n
CCOc1ccc(NC(=O)C2CCN(S(=O)(=O)c3c(C)noc3/C=C/c3cccs3)CC2)cc1 | x | x | x | x | n | n
CC[C@H](C)[C@H](NC(=O)CNC(=O)[C@H](CCCNC(=N)N)NC(=O)[C@H](CO)NC(=O)[C@H](C)NC(=O)[C@H](Cc1ccc(O)cc1)NC(=O)[C@H](Cc1c[nH]c2ccccc12)NC(=O)[C@H](C)NC(=O)[C@@H]1CCCN1C(=O)[C@H](CC(N)=O)NC(=O)[C@@H](NC(=O)[C@H](CC(=O)O)NC(=O)[C@@H]1CCCN1C(=O)[C@@H](NC(=O)[C@H](CCCNC(=N)N)NC(=O)[C@@H](NC(=O)[C@H](CCC(=O)O)NC(=O)[C@H](CCSC)NC(=O)[C@H](CO)NC(=O)[C@H](Cc1cnc[nH]1)NC(=O)[C@H](CCCNC(=N)N)NC(=O)[C@H](Cc1cnc[nH]1)NC(=O)[C@@H](NC(=O)[C@H](CCCNC(=N)N)NC(=O)[C@@H](N)CO)[C@@H](C)O)[C@@H](C)CC)[C@@H](C)O)[C@@H](C)CC)C(=O)N[C@@H](CCCNC(=N)N)C(=O)N1CCC[C@H]1C(=O)N[C@H](C(=O)NCC(=O)N[C@@H](CCCNC(=N)N)C(=O)N[C@@H](Cc1ccccc1)C(N)=O)C(C)C | x | x | n | x | x | x
CSc1nsc(SCc2cnc(C)nc2N)n1 | n | n | n | n | 39.8µM | n
Cc1ccc(C(=O)Nc2nnc(S(=O)(=O)N(C)Cc3ccc(Cl)cc3)s2)cc1 | x | x | x | x | n | n[15.4 µM]
SMILES | NS1 function inh | LmPK inhibitor | FBPA Giardia inh | RE007 growth inh | Sm TGR inh | Tb PYK inh
O=c1oc(Cl)c(Cl)c2ccccc12 | n | x | n | n | 3.2µM | n
C(=NNc1ccc2ccccc2n1)c1ccccn1 | x | x | x | 28µM | x | n
Cc1ccccc1/C=C/c1cccc[n+]1C | n | n | n | n | n | n
COCCCNC(=O)c1ccc(N(C)S(=O)(=O)c2ccc(OC)cc2)cc1 | n | n | n | n | n | n
CCCCNc1cc(NC(C)=O)cc2cc(OC)c(OC)cc12 | n | n | u | n | u | n
C=CCc1cc(/C=C2/NC(=O)NC2=O)cc(OCC)c1O | x | n | n | n | 50µM | n
CCOc1ccccc1C(=O)NCc1ccc2c(c1)CCN2C(C)=O | x | x | x | x | n | n
CC1(C)CC(=O)C(c2c[nH]c3ccccc23)C(=O)C1 | n | n | n | n | 20µM | n
Cc1ccc(N2C(=O)[C@@H]3[C@H](C2=O)[C@H]2C=CC=NN2[C@@H]3C(=O)Nc2ccccc2)cc1 | n | n | u | n | u | n
C#C[C@@]1(OC(C)=O)CC[C@H]2[C@@H]3CCC4=CC(=O)CC[C@@H]4[C@H]3CC[C@@]21C | x | x | x | x | x | n
COc1ccc([N+](=O)[O-])cc1NC(=O)/C=C/C(=O)O | n | n | n | n | n | n
Cc1ccc(-c2nc3c(c(=O)[nH]c(=O)n3Cc3ccccc3)n2C)s1 | n | n | n | x | n | x
Cc1cccc(/C(N)=N/OC(=O)c2ccc3c(c2)OCO3)c1 | n | 4.5µM | n | 35µM | n | u
Cc1ccc(C2C(C(=O)c3cccs3)=C(O)C(=O)N2CCN2CCOCC2)o1 (stereo not given) | u | n | u | n | 20µM | n
COC(=O)c1cccc(NC2CC(=O)N(c3ccc(OC)c(OC)c3)C2=O)c1 (stereo not given) | n | n | n | n | 35.5µM | n
CCOC(=O)c1ccc(-n2c(CCC(=O)O)ccc2-c2ccc(Br)cc2)cc1 | x | x | x | x | 20µM | n
COc1ccc(NC(=O)C(c2ccccn2)N(C(C)=O)c2ccc(C)cc2)cc1 (stereo not given) | n | n | n | n | n | n
CCOc1ccccc1C(=O)N1CCCCC1CCN1CCOCC1 (stereo not given) | x | x | x | x | n | n
CCC1CO/C(=C(\C(Cl)=C(Cl)Cl)[N+](=O)[O-])N1 (stereo not given) | x | n | n | n | 8.9µM | n
Cc1[nH]c(=O)c(C(=O)/C=C/c2ccccc2F)c2c1CCCC2 | n | n | n | n | 100µM | n
O=C(CSc1n[nH]c(-c2ccccc2)n1)NCCc1ccccc1 | x | x | x | x | n | n
NC(=O)c1ccccc1NC(=O)/C=C/C(=O)O | n | n | n | n | n | n
COc1cc(C(=O)OCC(=O)Nc2ccc(N3CCOCC3)cc2)ccc1OCC(C)C | x | x | x | n | 50µM | n
Cc1cc(C(=O)CN2CC(C)OC(C)C2)c(C)n1-c1ccccc1 (stereo not given) | n | n | n | n | 44.7µM | n
Cc1ccc(/C=N/NC(=O)C(O)c2ccccc2)o1 (stereo not given) | n | n | n | n | n | n
COc1ccc(NC(=O)C(=O)NCCc2sc(-c3ccc(Cl)cc3)nc2C)cc1 | x | x | x | x | n | n
Cc1oc(-c2ccc(C(=O)N(C)Cc3ccccc3)cc2)nc1CN1CCc2ccccc21 | x | x | x | x | n | n
CC(C)n1c(-c2ccc(C(C)(C)C)cc2)n[nH]c1=S | n | 8.9µM | n | n | n | u

Compound activity as filed in PubChem BioAssay.
